{"source": "PubChem BioAssay", "key": {"[1]": {"assay": "A549 cell viability effects, profiling panel, calcein-AM fluorescence, 48 h, basal (AID 1162); note: test concentration not given here", "details": "higher = more signal"}, "[2]": {"assay": "adipocyte viability effects, profiling panel, cell-based, 3T3-L1 adipocytes, calcein-AM fluorescence, 48 h, basal (AID 1163); note: test concentration not given here", "details": "3T3-L1 adipocytes viability, higher = more signal"}, "[3]": {"assay": "HepG2 cell viability effects, profiling panel, calcein-AM fluorescence, 48 h, basal (AID 1164); note: test concentration not given here", "details": "higher = more signal"}, "[4]": {"assay": "MM1S cell viability effects, profiling panel, calcein-AM fluorescence, 48 h, basal (AID 1165);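 note: viability of MM1S multiple myeloma cells under basal unstimulated conditions; test concentration not given here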", "details": "higher = more signal"}, "[5]": {"assay": "basal RPMI8226 viability, no added stimulus, profiling panel, cell-based, calcein-AM fluorescence, 48 h, PK04 Diversity Set (AID 1166);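 note: cells grown under basal conditions without added stimulus; test concentration not given here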", "details": "RPMI8226 myeloma viability, higher = more signal"}, "[6]": {"assay": "basal HepG2 mitochondrial membrane potential changes, profiling panel, cell-based, JC-1 fluorescence, 24 h, 100 nL compound (AID 1167); note: test concentration not given here", "details": "higher = more signal"}, "[7]": {"assay": "basal 3T3-L1 adipocyte mitochondrial potential changes, profiling panel, cell-based, JC-1 fluorescence, 3T3-L1 adipocytes, 24 h, 100 nL compound (AID 1168); note: test concentration not given here", "details": "JC-1 mitochondrial fluorescence, higher = more signal, called active from +8 up or from −8 down"}, "[8]": {"assay": "basal RPMI8226 mitochondrial membrane potential changes, profiling panel, cell-based, JC-1 fluorescence, 24 h, 100 nL compound (AID 1169); note: test concentration not given here", "details": "RPMI8226 myeloma, JC-1 mitochondrial potential fluorescence, higher = more signal"}, "[9]": {"assay": "basal MM1S mitochondrial membrane potential changes, profiling panel, cell-based, JC-1 fluorescence, 24 h, 100 nL compound (AID 1170); note: test concentration not given here", "details": "higher = more signal"}, "[10]": {"assay": "A549 lung cancer cell viability effects, profiling panel, resazurin fluorescence, 24 h, PK04 Diversity Set (AID 1171); note: test concentration not given here", "details": "higher = more signal, called active from +8 up or from −8 down"}, "[11]": {"assay": "HepG2 liver cancer cell viability effects, profiling panel, resazurin fluorescence, 24 h, PK04 Diversity Set (AID 1172); note: test concentration not given here", "details": "higher = more signal"}, "[12]": {"assay": "basal S. cerevisiae growth modulation, no modifier, primary screen, OD600, strain BY4716, 24 h, basal condition (AID 1173)", "details": "OD600, 24 h, higher = more signal, called active from +8 up or from −8 down"}, "[13]": {"assay": "MM1S myeloma cell viability, profiling panel, resazurin fluorescence, basal, 24 h, PK04 Diversity Set (AID 1174);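 note: MM1S multiple myeloma cell line; test concentration not given here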", "details": "higher = more signal, called active from +8 up or from −8 down"}, "[14]": {"biological_target": "Dihydroorotate dehydrogenase (quinone), mitochondrial (Plasmodium falciparum (isolate 3D7)) (UniProt Q08210)", "sequence (Q08210 whole entry, looked up)": "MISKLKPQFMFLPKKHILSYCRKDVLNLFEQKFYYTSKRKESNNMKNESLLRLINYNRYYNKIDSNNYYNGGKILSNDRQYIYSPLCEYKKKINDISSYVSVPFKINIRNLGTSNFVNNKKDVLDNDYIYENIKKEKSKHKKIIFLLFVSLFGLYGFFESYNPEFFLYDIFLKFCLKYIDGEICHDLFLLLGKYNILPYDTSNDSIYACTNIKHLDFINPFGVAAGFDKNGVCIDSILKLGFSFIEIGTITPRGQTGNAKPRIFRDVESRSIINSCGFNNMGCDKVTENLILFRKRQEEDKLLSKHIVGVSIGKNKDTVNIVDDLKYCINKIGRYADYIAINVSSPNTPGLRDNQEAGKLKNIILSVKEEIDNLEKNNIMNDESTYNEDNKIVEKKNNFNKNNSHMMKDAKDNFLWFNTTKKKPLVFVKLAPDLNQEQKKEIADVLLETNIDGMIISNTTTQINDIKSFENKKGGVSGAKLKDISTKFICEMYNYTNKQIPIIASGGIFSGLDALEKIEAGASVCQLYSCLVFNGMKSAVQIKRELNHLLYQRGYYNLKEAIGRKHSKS", "assay": "PfDHODH enzyme inhibitors, primary screen, biochemical, C-terminal His tag, absorbance 600 nm (AID 1175);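 note: recombinant parasite enzyme with a five histidine tag at its C terminus; test concentration not given here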", "details": "DCIP absorbance 600 nm, higher = more signal, called active from +8 up or from −8 down"}, "[15]": {"assay": "P. aeruginosa biofilm formation inhibitors, primary screen, strain PAO1, LB-PBS medium, absorbance 600 nm (AID 1176); note: test concentration not given here", "details": "P. aeruginosa PAO1 growth/biofilm, A600, 12 h; higher = more signal"}, "[16]": {"assay": "S. cerevisiae RM11-1a growth modifiers, primary screen, strain RM11-1a, OD600, basal, 24 h (AID 1177);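 note: cultures grown under basal conditions with no added stressor; test concentration not given here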", "details": "OD600, 24 h, higher = more signal, called active from +8 up or from −8 down"}, "[17]": {"assay": "E. coli acrAB mutant growth effects, primary screen, E. coli filamentation inducers, strain DRC39, OD650, 24 h (AID 1178);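 note: growth measured as culture turbidity by optical density at 650 nm; test concentration not given here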", "details": "higher = more signal, called active from +8 up or from −8 down"}, "[18]": {"assay": "E. coli acrAB mutant growth effects, primary screen, E. coli filamentation inducers, strain DRC39, OD650, 48 h (AID 1179);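 note: screen aims at cell division blockers that make cells filament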", "details": "E. coli DRC39 delta-acrAB growth, higher = more signal, called active from +8 up or from −8 down"}, "[19]": {"assay": "RPMI8226 myeloma cell viability, profiling panel, resazurin fluorescence, basal, 24 h, PK04 Diversity Set (AID 1180);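 note: RPMI8826 multiple myeloma cell line at 5000 cells per well; test concentration not given here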", "details": "higher = more signal"}, "[20]": {"biological_target": "E3 ubiquitin-protein ligase XIAP (Homo sapiens) (UniProt P98170)", "sequence (P98170 whole entry, looked up)": "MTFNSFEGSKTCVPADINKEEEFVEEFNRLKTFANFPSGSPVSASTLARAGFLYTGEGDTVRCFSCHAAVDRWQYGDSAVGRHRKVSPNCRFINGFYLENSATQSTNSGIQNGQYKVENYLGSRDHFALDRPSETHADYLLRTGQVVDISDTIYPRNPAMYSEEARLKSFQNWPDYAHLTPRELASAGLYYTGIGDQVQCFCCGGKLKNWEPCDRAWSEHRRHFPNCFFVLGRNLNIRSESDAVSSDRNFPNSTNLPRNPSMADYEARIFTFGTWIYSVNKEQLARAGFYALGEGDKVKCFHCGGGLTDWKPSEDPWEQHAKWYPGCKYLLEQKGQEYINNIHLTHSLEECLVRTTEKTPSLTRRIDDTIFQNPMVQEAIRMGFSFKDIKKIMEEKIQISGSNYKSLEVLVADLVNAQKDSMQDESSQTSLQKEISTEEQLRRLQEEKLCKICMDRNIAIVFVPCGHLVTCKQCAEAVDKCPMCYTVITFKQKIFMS", "assay": "XIAP binders, primary screen, biophysical, small-molecule microarray, fluorescence 635 nm (AID 1181);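 note: score merges 667 nm emission and signal to noise over triplicate slides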", "details": "small-molecule microarray binding, higher = more signal"}}, "note": "The source made the active and inactive calls. Unless noted, the rule behind the calls is not given here.", "data": [{"smiles": "C/C=C/[C@@H](CCn1cc([C@H](O)c2ccccc2)nn1)[Si](C)(C)c1ccc(OC)cc1", "values": [{"measurement": "z-score", "setting": "[1]", "result": -0.536}, {"measurement": "z-score", "setting": "[2]", "result": 0.485}, {"measurement": "z-score", "setting": "[3]", "result": -0.713}, {"measurement": "z-score", "setting": "[4]", "result": -2.9}, {"measurement": "z-score", "setting": "[5]", "result": -3.1}, {"measurement": "z-score", "setting": "[6]", "result": -1.13}, {"measurement": "z-score", "setting": "[7]", "result": "-0.255 (inactive)"}, {"measurement": "z-score", "setting": "[8]", "result": -0.268}, {"measurement": "z-score", "setting": "[9]", "result": -0.462}, {"measurement": "z-score", "setting": "[10]", "result": "0.372 (inactive)"}, {"measurement": "z-score", "setting": "[11]", "result": 0.121}, {"measurement": "z-score", "setting": "[12]", "result": "-1.5 (inactive)"}, {"measurement": "z-score", "setting": "[13]", "result": "-0.567 (inactive)"}, {"measurement": "composite z-score", "setting": "[14]", "result": "-0.222 (inactive)"}, {"measurement": "z-score", "setting": "[15]", "result": "0.0002 (inactive)"}, {"measurement": "z-score", "setting": "[16]", "result": "0.72 (inactive)"}, {"measurement": "z-score", "setting": "[17]", "result": "0.508 (inactive)"}, {"measurement": "z-score", "setting": "[18]", "result": "-0.253 (inactive)"}, {"measurement": "z-score", "setting": "[19]", "result": -0.472}, {"measurement": "composite z-score", "setting": "[20]", "result": -0.0918}]}, {"smiles": "COCCCNC(=O)[C@@H]1c2ccccc2C(=O)N(Cc2cc(F)cc(C(F)(F)F)c2)[C@H]1c1ccc(CO)cc1", "values": [{"measurement": "z-score", "setting": "[1]", "result": 0.323}, {"measurement": "z-score", "setting": "[2]", "result": 0.0853}, {"measurement": "z-score", "setting": "[3]", "result": 0.463}, {"measurement": "z-score", "setting": "[4]", "result": 0.575}, {"measurement": "z-score", "setting": "[5]", "result": -0.725}, {"measurement": "z-score", "setting": "[6]", "result": 1.25}, {"measurement": "z-score", "setting": "[7]", "result": "-0.82 (inactive)"}, {"measurement": "z-score", "setting": "[8]", "result": 1.15}, {"measurement": "z-score", "setting": "[9]", "result": -0.33}, {"measurement": "z-score", "setting": "[10]", "result": "0.301 (inactive)"}, {"measurement": "z-score", "setting": "[11]", "result": -0.434}, {"measurement": "z-score", "setting": "[12]", "result": "-0.336 (inactive)"}, {"measurement": "z-score", "setting": "[13]", "result": "-0.522 (inactive)"}, {"measurement": "composite z-score", "setting": "[14]", "result": "-1.13 (inactive)"}, {"measurement": "z-score", "setting": "[15]", "result": "0.36 (inactive)"}, {"measurement": "z-score", "setting": "[16]", "result": "-0.955 (inactive)"}, {"measurement": "z-score", "setting": "[17]", "result": "-0.109 (inactive)"}, {"measurement": "z-score", "setting": "[18]", "result": "-0.0475 (inactive)"}, {"measurement": "z-score", "setting": "[19]", "result": -0.197}, {"measurement": "composite z-score", "setting": "[20]", "result": -0.309}]}, {"smiles": "O=C1NC(=O)C2C1C=CC(C(O)CCc1ccccc1)N2Nc1ccccn1", "note": "(stereo not given)", "values": [{"measurement": "z-score", "setting": "[1]", "result": -1.58}, {"measurement": "z-score", "setting": "[2]", "result": 0.0058}, {"measurement": "z-score", "setting": "[3]", "result": 1.23}, {"measurement": "z-score", "setting": "[4]", "result": 0.87}, {"measurement": "z-score", "setting": "[5]", "result": 1.02}, {"measurement": "z-score", "setting": "[6]", "result": -0.149}, {"measurement": "z-score", "setting": "[7]", "result": "-0.382 (inactive)"}, {"measurement": "z-score", "setting": "[8]", "result": 0.282}, {"measurement": "z-score", "setting": "[9]", "result": 0.228}, {"measurement": "z-score", "setting": "[10]", "result": "-1.72 (inactive)"}, {"measurement": "z-score", "setting": "[11]", "result": -0.875}, {"measurement": "z-score", "setting": "[12]", "result": "0.725 (inactive)"}, {"measurement": "z-score", "setting": "[13]", "result": "-0.871 (inactive)"}, {"measurement": "composite z-score", "setting": "[14]", "result": "-0.505 (inactive)"}, {"measurement": "z-score", "setting": "[15]", "result": "1.65 (inactive)"}, {"measurement": "z-score", "setting": "[16]", "result": "-1.07 (inactive)"}, {"measurement": "z-score", "setting": "[17]", "result": "0.696 (inactive)"}, {"measurement": "z-score", "setting": "[18]", "result": "1.07 (inactive)"}, {"measurement": "z-score", "setting": "[19]", "result": -0.717}, {"measurement": "composite z-score", "setting": "[20]", "result": 0.107}]}, {"smiles": "CC(C)C[C@@H]1NC(=O)[C@@]23C(=O)N[C@@H](Cc4ccccc4)C2[C@H](C)[C@@]2(C)O[C@H]2C3/C=C/C/C=C\\CNC(=O)[C@@H]2CCCN2C1=O", "note": "(stereo not given in full)", "values": [{"measurement": "z-score", "setting": "[1]", "result": -0.486}, {"measurement": "z-score", "setting": "[2]", "result": 0.0971}, {"measurement": "z-score", "setting": "[3]", "result": -0.809}, {"measurement": "z-score", "setting": "[4]", "result": -0.641}, {"measurement": "z-score", "setting": "[5]", "result": 0.219}, {"measurement": "z-score", "setting": "[6]", "result": -0.00843}, {"measurement": "z-score", "setting": "[7]", "result": "0.568 (inactive)"}, {"measurement": "z-score", "setting": "[8]", "result": 0.548}, {"measurement": "z-score", "setting": "[9]", "result": -0.491}, {"measurement": "z-score", "setting": "[10]", "result": "-0.023 (inactive)"}, {"measurement": "z-score", "setting": "[11]", "result": -0.462}, {"measurement": "z-score", "setting": "[12]", "result": "-0.47 (inactive)"}, {"measurement": "z-score", "setting": "[13]", "result": "0.17 (inactive)"}, {"measurement": "composite z-score", "setting": "[14]", "result": "-0.487 (inactive)"}, {"measurement": "z-score", "setting": "[15]", "result": "0.577 (inactive)"}, {"measurement": "z-score", "setting": "[16]", "result": "-0.0014 (inactive)"}, {"measurement": "z-score", "setting": "[17]", "result": "-0.536 (inactive)"}, {"measurement": "z-score", "setting": "[18]", "result": "-0.146 (inactive)"}, {"measurement": "z-score", "setting": "[19]", "result": -0.39}, {"measurement": "composite z-score", "setting": "[20]", "result": -0.207}]}]}
